“And” between values parts separate entries of the source, which are not always exact repeats. Identical values can stand only once. The panel holds about 83,000 compounds, 20% with a hit somewhere; the sample as a whole holds those more often.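 Note: values are percent growth. 100 is the growth of untreated cells, values between 100 and 0 indicate rising inhibition; between -100 and 0 indicates cell death.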 The source made the active and inactive calls. How the source made its calls: active means growth percent below 10; inactive means the rest.
Legend:
Test in all cases: NCI-60 one-dose screen, 48 h (100 = growth as untreated, 0 = no growth, -100 = all killed)
Settings in all cases: 10 µM unless noted
T-47D breast = test system: T-47D breast
BT-549 breast = test system: BT-549 breast
MDA-MB-435 melanoma = test system: MDA-MB-435 melanoma
SW-620 colon = test system: SW-620 colon
MCF7 breast = test system: MCF7 breast
HCT-116 colon = test system: HCT-116 colon
HCC-2998 colon = test system: HCC-2998 colon
KM12 colon = test system: KM12 colon

SMILES	growth (T-47D breast)	growth (BT-549 breast)	growth (MDA-MB-435 melanoma)	growth (SW-620 colon)	growth (MCF7 breast)	growth (HCT-116 colon)	growth (HCC-2998 colon)	growth (KM12 colon)
COc1ccc(Cn2cc(C(=O)Nc3cccnc3Nc3ccccc3)nn2)cc1	91.7% (inactive)	86.9% (inactive)	96.5% (inactive)	112% (inactive)	91% (inactive)	103% (inactive)	88.5% (inactive)	97.8% (inactive)
O=Nc1ccc(NO)c2ccccc12	96.9% (inactive) and 65.8% (inactive)	83.3% (inactive) and 87.8% (inactive)	107% (inactive) and -57.8% (active)	86% (inactive) and 52.3% (inactive)	91.5% (inactive) and 64.5% (inactive)	95% (inactive) and 39.1% (inactive)	120% (inactive) and 108% (inactive)	104% (inactive) and 76.4% (inactive)
COc1ccc(C/C(C)=C(/c2ccc(OCCN3CCCC3)cc2)c2ccc(OC(=O)NCc3ccccc3)cc2)cc1	51% (inactive)	82.5% (inactive)	73% (inactive)	95.3% (inactive)	30.7% (inactive)	39.6% (inactive)	87.8% (inactive)	90.7% (inactive)
C/C=C(\C)C(=O)N[C@H]1CC[C@]2(C)C3CC[C@@]4(C)C(CC[C@@H]4C(C)N(C)C)C3CCC2[C@H]1OC(C)=O (some centres not stated)	-43.5% (active)	-11% (active)	-56.8% (active)	-93% (active)	-27% (active)	-83.3% (active)	-85.4% (active)	-48.1% (active)
O=[N+]([O-])c1ccc2[nH]c3nccc(NCc4cccc(Cl)c4)c3c2c1	67.4% (inactive)	70% (inactive)	77% (inactive)	63.6% (inactive)	82.4% (inactive)	67.6% (inactive)	114% (inactive)	84.7% (inactive)
COC(=O)c1nc(-c2ccccc2)oc1S(=O)(=O)N(C)CCO	44.5% (inactive)	72.5% (inactive)	60.9% (inactive)	40.4% (inactive)	47.8% (inactive)	46.7% (inactive)	99.4% (inactive)	89.4% (inactive)
O=C1/C(=C/c2ccccc2)CN(C(=O)C(Cl)Cl)C/C1=C\c1ccccc1	17.2% (inactive)	-5.59% (active)	-50.2% (active)	-49% (active)	-39% (active)	-70.7% (active)	-59.6% (active)	-61.8% (active)
COc1ccc2nc3cc(Cl)ccc3c(NCCCNCCC(C)O)c2c1 (configuration not stated)	4.09% (active)	-1.95% (active)	-86.3% (active)	-22.2% (active)	-0.546% (active)	-49.9% (active)	-60.9% (active)	-20% (active)
COc1ccc(/C=C/C(=O)c2cc3c(N)c(C(=O)Nc4ccccc4)sc3nc2C)cc1	46.7% (inactive)	2.86% (active)	-23.9% (active)	18% (inactive)	7.19% (active)	8.12% (active)	11.7% (inactive)	6.61% (active)
COc1nc(=O)n(C2C=CC(=O)O2)cc1F (configuration not stated)	41.7% (inactive)	81.2% (inactive)	79% (inactive)	46.3% (inactive)	31.9% (inactive)	34.3% (inactive)	133% (inactive)	103% (inactive)
NS(=O)(=O)OCC1OC(n2cnc3cncnc32)C(O)C1O (configuration not stated)	7.17% [0.1 µM] (active) and 10.8% [0.1 µM] (inactive)	36% [0.1 µM] (inactive) and 32.4% [0.1 µM] (inactive)	1.21% [0.1 µM] (active) and 13.3% [0.1 µM] (inactive)	5.5% [0.1 µM] (active) and 6.37% [0.1 µM] (active)	5.2% [0.1 µM] (active) and 3.48% [0.1 µM] (active)	2.55% [0.1 µM] (active) and 6.83% [0.1 µM] (active)	30.7% [0.1 µM] (inactive) and 22.9% [0.1 µM] (inactive)	14% [0.1 µM] (inactive) and 10.4% [0.1 µM] (inactive)
CN1CCN(CCNC(=O)c2cccc(CN3c4cccc5c4C(=Cc4cccnc43)N(C)C5=O)c2)CC1	34.8% (inactive)	57.5% (inactive)	39.8% (inactive)	52.7% (inactive)	16.6% (inactive)	25.8% (inactive)	39.8% (inactive)	44.6% (inactive)
O=C(Nc1cc(C(F)(F)F)cc(C(F)(F)F)c1)c1cc(Cl)ccc1O	-14% (active) and -1.66% (active)	-31.5% (active)	-21.2% (active) and -8.57% (active)	2% (active) and 5.7% (active)	3.02% (active) and 1.11% (active)	-20.2% (active) and -28.9% (active)	-25.4% (active) and 4.04% (active)	-24.3% (active) and -33% (active)
N#Cc1c(-c2cccc(F)c2)cc(-c2cccnc2)[nH]c1=O	93.4% (inactive)	98.3% (inactive)	100% (inactive)	110% (inactive)	92.4% (inactive)	103% (inactive)	112% (inactive)	103% (inactive)
Cn1cc2c(=O)nc3c(-c4nc5ccccc5[nH]4)n[nH]n3c2n1	67.6% (inactive)	34.7% (inactive)	73.9% (inactive)	97.2% (inactive)	65.7% (inactive)	80.6% (inactive)	84.8% (inactive)	73.9% (inactive)
O=C(NCCCN1CCCCC1)c1ccc(-c2nc3ccc4[nH]ncc4c3c3c2CCCC3)cc1	86.9% (inactive)	31.4% (inactive)	26.7% (inactive)	24.5% (inactive)	31.8% (inactive)	16.8% (inactive)	76% (inactive)	20.6% (inactive)
C=C(CNCCc1ccc(O)cc1)[C@@H]1CC[C@]2(CO)CC[C@]3(C)[C@H](CC[C@@H]4[C@@]5(C)CCC(NCCc6ccc(O)cc6)C(C)(C)[C@@H]5CC[C@]43C)[C@@H]12 (some centres not stated)	-69.1% (active)	-79.7% (active)	-89.9% (active)	-74.1% (active)	-74.3% (active)	-92% (active)	-91.3% (active)	-77.4% (active)
O=C(CN1C(=O)S/C(=C\C(Cl)=C\c2ccccc2)C1=O)NCCCn1ccnc1	21.3% (inactive)	43.8% (inactive)	20.2% (inactive)	3.27% (active)	15% (inactive)	-57.2% (active)	73.5% (inactive)	33.9% (inactive)
CC(C)=CCc1cc(O)c(O)c2oc3cc(O)cc(O)c3c(=O)c12	69.5% (inactive)	75.1% (inactive)	61.1% (inactive)	61.9% (inactive)	91.6% (inactive)	43.1% (inactive)	104% (inactive)	59.8% (inactive)
Nc1nc(Cl)nc2c1ncn2C1OC(CO)C(O)C1O (configuration not stated)	93.5% (inactive) and 107% (inactive)	40.2% (inactive)	49.2% (inactive) and 53.5% (inactive)	66.5% (inactive) and 72.8% (inactive)	37.8% (inactive) and 33.8% (inactive)	41.9% (inactive) and 43% (inactive)	51% (inactive) and 51.7% (inactive)	60.1% (inactive) and 86.2% (inactive)
COc1ccc(/C=N/NC(=O)CN2CCN(c3cc4c(cc3F)c(=O)c(C(=O)O)cn4C3CC3)CC2)cc1O	96.6% (inactive)	107% (inactive)	107% (inactive)	102% (inactive)	92.6% (inactive)	93.4% (inactive)	99.2% (inactive)	102% (inactive)
CCOC(=O)C1=C(C)NC(=O)NC1c1c(Cl)n(-c2ccccc2)c2ccccc12 (configuration not stated)	90.4% (inactive)	70.4% (inactive)	54% (inactive)	83.2% (inactive)	87.9% (inactive)	69.1% (inactive)	91.8% (inactive)	92.3% (inactive)
Clc1ccc2c(c1)N(c1ncnc3ccc(-c4cnc5[nH]ccc5c4)cc13)CC2	-15% (active)	20.1% (inactive)	-42.1% (active)	24.5% (inactive)	6.81% (active)	16.6% (inactive)	43.7% (inactive)	19.9% (inactive)
CN1CCN(Cc2ccc(NC(=O)c3cccc(C#Cc4c(N)ncc5ccc(F)cc45)c3)cc2C(F)(F)F)CC1	14.8% (inactive)	28.5% (inactive)	-95.9% (active)	-91.6% (active)	-80.9% (active)	-93.1% (active)	-86.8% (active)	-82.1% (active)
C#CCOCC1CN(C)C(=O)O1 (configuration not stated)	126% (inactive)	131% (inactive)	101% (inactive)	97% (inactive)	90.2% (inactive)	119% (inactive)	109% (inactive)	107% (inactive)
[Cu+].[NH-][C@H]1C[N-]C(=O)[C@H]([C@H]2CCN=C(N)N2)[N-]C(=O)/C(=C\NC(N)=O)[N-]C(=O)[C@H](CNC(=O)C[C@@H](N)CCCN)[N-]C(=O)[C@H](CO)[N-]C1=O	89.5% (inactive)	104% (inactive)	94.3% (inactive)	91.7% (inactive)	101% (inactive)	97.4% (inactive)	110% (inactive)	101% (inactive)
COc1ccc(C(c2cc(OC)c(OC)c(OC)c2)n2ccnc2)cc1O (configuration not stated)	42.6% (inactive)	-0.0718% (active)	-29.5% (active)	28.6% (inactive)	18.4% (inactive)	6.88% (active)	25% (inactive)	17% (inactive)
O=C(NCc1cccnc1)/C(=C\c1ccc(Br)cc1)S(=O)(=O)c1ccccc1	-64.6% (active)	-21.2% (active)	-14.9% (active)	-74% (active)	-44.4% (active)	-76% (active)	-76.5% (active)	-48.1% (active)
Cc1ccc2nc3ccccc3c(NCc3ccc(Cl)cc3)c2c1	57.9% (inactive)	75.6% (inactive)	70.3% (inactive)	32.1% (inactive)	-20.8% (active)	14.7% (inactive)	-79% (active)	77.1% (inactive)
